PK Bst – Pyruvate Kinase; purified pyruvate kinase, luminescence ATP production; ribose 5-phosphate activator present at AC10; Potency, µM; 1.2% of 51,000 active; AID 361, 2006; in the data active means potency below about 11 µM; inconclusive means mostly about 12 µM to 25 µM;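 the screen sought inhibitors and activators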;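 further: potency means the concentration at half of the fitted maximal effect; scaled between full activation by ribose 5 phosphate and full inhibition by luteolin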
HBB splice mod – qHTS Assay for Modulators of Hemoglobin Beta Chain Splicing; HBB splicing reporter cell assay, activation; EGFP reporter with mutant IVS2-654 intron; response scale: normalised to 500 nM splice-correcting PNA; Potency, µM (doses to about 46.1 µM), inactives show at the top dose activation, hits mostly activators; 0.06% of 65,000 active; AID 925, 2007; further: potency means the concentration at half of the fitted maximal effect; 0% is about no effect
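Compounds were applied for 2 days to HeLa EGFP-654 cells, 500/well in Optimem with 2% FCS. The reporter's EGFP is disrupted by mis-splicing of beta-globin intron IVS2-654. Readout: summed well GFP fluorescence from 488 nm laser scanning; reference was 500 nM antisense […] 654 PNA.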
UbGFP stabilizer – Ubiquitin-GFP Assay. Ubiquitin-GFP reporter cells, proteasome inhibition, GFP fluorescence; response scale: untreated = 0%, 10 µM MG-132 = 100%. Potency, µM (series often up to 45.9 µM), inactives show at the highest dose activation (GFP accumulation), actives largely listed as activators. 67,000 tested, under 10 active; active means well fitted activation curve with a large enough effect, not every such curve was filed as active; inconclusive means small, poorly fitted or top-dose-only effect, or another doubt; inactive means no such curve, though single readings can be large or run the other way; further: potency means the concentration at half of the fitted maximal effect
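U2OS Ub(G76V)-GFP reporter; O/N plating, 0.5% FBS; cpd 46 uM–2.9 nM, 4 h, 37 °C; GFP+ cell count, 488/515 nm; norm. to basal vs 10 uM MG-132; CRC fit.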
GFP derepression – qHTS Assay for Epigenetic Modulators. AID 597, 2007. Potency, µM (titrated, usually from 46.1 µM), inactives show at the top dose GFP derepression (activation). 0.09% of 68,000 active. mouse C127i GFP locus derepression, cytometry, 30 h; further: % of control where 0% means no effect
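Derepression screen: silenced CMV-GFP reporter in murine C127i cells, 30 h compound incubation at 37 C, washed cells imaged by laser-scanning cytometer to enumerate GFP-expressing objects of 20 to 120 um.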
USP2a inh – qHTS Assay for Inhibitors of Ubiquitin-specific Protease USP2a; 0.1% of 60,000 active; Ubiquitin carboxyl-terminal hydrolase 2 (Homo sapiens), O75604; USP2a enzymatic assay, qHTS inhibition; AID 927, 2007; Potency, µM (titrated, usually from 38.3 µM), for inactives: at the highest dose activity change, negative = inhibition, actives largely listed as inhibitors; further: potency means the concentration at half of the fitted maximal effect; nearly all actives have a fitted effect of over 60% in size
Target sequence (O75604 whole entry, looked up): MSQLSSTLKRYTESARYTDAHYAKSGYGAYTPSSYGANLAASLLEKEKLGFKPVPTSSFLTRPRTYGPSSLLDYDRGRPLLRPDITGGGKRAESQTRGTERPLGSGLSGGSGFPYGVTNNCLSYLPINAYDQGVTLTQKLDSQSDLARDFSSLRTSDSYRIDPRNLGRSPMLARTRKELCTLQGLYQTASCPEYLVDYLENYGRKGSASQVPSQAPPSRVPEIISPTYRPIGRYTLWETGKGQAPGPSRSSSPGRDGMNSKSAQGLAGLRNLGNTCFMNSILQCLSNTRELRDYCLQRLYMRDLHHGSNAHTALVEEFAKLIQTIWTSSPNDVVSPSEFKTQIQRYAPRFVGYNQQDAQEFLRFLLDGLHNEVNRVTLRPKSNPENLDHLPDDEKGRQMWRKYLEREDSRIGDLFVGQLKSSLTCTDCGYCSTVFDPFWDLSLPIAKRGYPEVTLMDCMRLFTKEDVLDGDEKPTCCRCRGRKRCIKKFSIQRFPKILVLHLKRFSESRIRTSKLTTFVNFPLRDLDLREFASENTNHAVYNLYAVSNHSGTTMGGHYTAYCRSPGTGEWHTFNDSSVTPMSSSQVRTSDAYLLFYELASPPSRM
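Inhibition is measured in a cell-free coupled assay with 20 nM USP2 core, 20 nM Ub-PLA2 and 20 uM NBD C6-HPC, 2.5 h incubation. Activity normalized to NEM control.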
Hsp90 Hop PPI – qHTS Assay for Disrupters of an Hsp90 Co-Chaperone Interaction | AlphaScreen TPR2A-His6 binding biotin-Hsp90 C-terminal peptide | Hsp90 C-terminal peptide / TPR2A (Hop) interaction, human | 0.44% of 71,000 active | Potency, µM (highest dose often 57 µM), for the others: at the top dose activity change, negative = inhibition; active means well fitted curve in either direction with a large enough effect; inconclusive means small, poorly fitted or top-dose-only effect, or another doubt; further: potency means the concentration at half of the fitted maximal effect; on the % scale 0 is the no-effect control and ±100 the full control effect
Numbers without * were called inactive; i = inactive; ? = inconclusive; . = not tested or not shown; ! = not confirmed by another sample; [ ] = another dose, or the depositor's remark. Rows were chosen to be rich in hits. Some 1.3% of all compounds tested hit in one or more screens of this group. Unless noted, the call rests on the fitted dose curve; in most records, active means well fitted curve in the direction sought with a large enough effect; inconclusive means small, poorly fitted or top-dose-only effect, or another doubt; inactive means no such curve, though single readings can be large; an effect the other way counts as inactive or inconclusive.

SMILES	PK Bst	HBB splice mod	UbGFP stabilizer	GFP derepression	USP2a inh	Hsp90 Hop PPI
COc1ccc(CCN2CCC(Nc3nc4ccccc4n3Cc3ccc(F)cc3)CC2)cc1	>25.6	0.4%[20.6 µM]	2.1%[20.5 µM]	10µM*!	43.2%	-7.6%[26 µM]
COC(=O)C/C=C\[C@H](C)[C@@H](OCc1ccccc1Br)C(C)C	.	1.0%[9.22 µM]	.	.	.	.
CN(C(=O)c1ccccc1)c1nc2ccccc2s1	8.47*	.	1.1%	-1.7%	-4.8%	18.0%
O=C1CC(c2ccc3c(c2)OCO3)Sc2nc3ccccc3n21 (stereo not given)	4.54*	-0.6%	-7.3%	1.3%	15.6%	-1.7%
Oc1ccc(Nc2nc(N3CCCC3)c3ccccc3n2)cc1	i	-0.3%[57.5 µM]	3.3%	-1.4%	.	-22.1%
O=c1cc(-c2ccccc2)[nH]c2nc3ccccc3n12	1.02*	-0.4%[57.5 µM]	-0.7%	1.9%	-1.8%	-1.6%
O=C(COC(=O)c1cccs1)c1ccc2c(c1)OCCO2	0.289*	0.4%	3.6%	4.2%	-3.4%	-5.1%
CN1[C@@H]2CC(OC(=O)[C@@H](CO)c3ccccc3)C[C@H]1[C@H]1O[C@H]12 (stereo not given in full)	.	0.0%	9.9%	-1.1%	0.5%	0.0%
CCOC(=O)c1sc(NC(=O)c2ccc(Br)o2)cc1C	6.37*	1.3%	3.0%	1.3%	2.0%	1.4%
O=C(Nc1nc2c(s1)CCCC2)c1cccs1	9.71*	.	0.7%	?	-2.4%	0.1%
CN1C(=O)N(C)C(NC(=O)Nc2ccccc2)C1NC(=O)Nc1ccccc1 (stereo not given)	>57	-0.4%[0.369 µM]	.	2.1%	5.4%	-0.3%
Clc1ccc(-n2ncc3c(NCc4ccco4)ncnc32)cc1	7.61*	.	.	9.7%[20.6 µM]	.	.
Cc1c2ccccc2c(C)c2c1ccc1ccccc12	.	-0.7%	.	.	.	31.6µM*
CCc1ccccc1N1CCN(S(=O)(=O)c2ccc(F)c(C)c2)CC1	.	0.4%	0.0%	0.0%	-11.3%	?
CN1C[C@@H](C(=O)N[C@]2(C)O[C@]3(O)[C@H]4CCCN4C(=O)[C@H](Cc4ccccc4)N3C2=O)C[C@H]2c3cccc4[nH]cc(c34)C[C@@H]21	.	-0.2%	7.9%	0.0%	22.2%	-10.6%
O=C(Oc1cccc2cccnc12)c1ccc2c(c1)OCCO2	10.5*	7.1%	-13.7%	5.8%	11.8%	-11.0%
Cc1ccccc1N1C(=O)c2cccc3c(N(C)CCO)ccc(c23)C1=O	.	20µM*	11.6%	-1.8%	19.9%	11.3%
CC1(C)[C@@H](O)CC[C@@]2(C)[C@H]1CC[C@]1(C)[C@H]2C(=O)C=C2[C@@H]3C[C@@](C)(C(=O)O)CC[C@]3(C)CC[C@@]21C	.	.	-2.1%	2.3%[9.22 µM]	.	-5.4%
CN(C)c1ccc(/C=c2\sc3n(c2=O)CCCN=3)cc1	2.67*	0.5%[57.5 µM]	-2.4%	0.4%	9.0%	-3.9%
CN(C(=O)c1ccncc1)c1nnc(-c2ccccn2)s1	>57	-0.3%	-0.8%	-1.2%	-9.2%	-11.6%
Cc1cc(NC(=O)Nc2ccc(N(C)C)cc2)c2cc(F)cc(F)c2n1	.	.	2.6%	3.3%	.	7.94µM*
COc1cccc(C(=O)Nc2ccc(-c3nnc(-c4ccco4)o3)cc2)c1	>25.6	.	.	-1.3%[20.6 µM]	.	.
O=C1NC(=O)[C@@H]2C3c4ccccc4C=CN3[C@H](C(=O)c3cccs3)[C@H]12 (stereo not given in full)	6.21*	-2.5%[57.5 µM]	2.6%	0.0%	10.5%	-11.7%
S=C(Nc1ccccc1)Nc1nccs1	.	-0.8%	-6.9%	31.6µM*	0.1%	-7.6%
Cc1ccc(C2NC(=O)c3c(sc4c3CCN(C)C4)N2)s1 (stereo not given)	.	2.5%[1.84 µM]	-7.1%	0.0%	22.6%	-10.7%
SMILES	PK Bst	HBB splice mod	UbGFP stabilizer	GFP derepression	USP2a inh	Hsp90 Hop PPI
O=C(Nc1cnn(Cc2ccc(F)cc2)c1)c1cc(-c2ccc(Br)cc2)on1	.	-0.6%	8.1%	.	.	-3.3%
O=C(O)c1nc2cc(Cl)c(Cl)cc2[nH]c1=O	.	.	.	.	-4.0%	.
CCOc1ccccc1C(=O)Nc1cc(Cl)ccc1O	>57	-1.3%	-2.5%	0.6%	12.6µM*	2.9%
CCOc1ccc(NC(=O)c2cccc3c2C(=O)N(Cc2cccnc2)C3)cc1	4.16*	2.7%	1.2%	-3.9%	36.2%	0.7%
Nc1nc(Sc2ccc([N+](=O)[O-])c3nonc23)c2[nH]cnc2n1	.	3.16µM*	-7.7%[9.17 µM]	?	.	-5.0%[11 µM]
O=C(O)C1CCCN1S(=O)(=O)c1cccc2cccnc12 (stereo not given)	.	-0.6%	3.3%	.	.	-0.6%
Cc1ccccc1-n1nnnc1SCC(N)=O	.	-0.5%	-0.9%	6.6%	-2.0%	-1.4%
c1ccc(-c2cn3c4c(sc3n2)CCCC4)cc1	0.326*	-6.3%	-3.4%	-1.2%	-10.2%	-0.6%
Cc1ccc(N2CCN(S(=O)(=O)c3ccc(F)c(C)c3)CC2)c(C)c1	10.7*	-1.1%	-0.8%	-2.7%	-8.1%	?
CC(C)COc1ccc(-c2nnc(-c3ccco3)o2)cc1	9.48*	.	3.7%	2.4%	1.0%	8.8%
CC(=O)OCC(=O)[C@@]1(O)CC[C@@H]2[C@@H]3CCC4=CC(=O)CC[C@@]4(C)[C@H]3C(=O)C[C@]21C	.	-1.3%	-5.4%	0.0%	.	-3.1%
Cc1c(Cl)cccc1N1C(=O)c2ccccc2C1=O	.	-0.3%	-13.0%	0.0%	0.1%	-1.6%
CCOC(=O)c1sc(NC(=O)c2cccs2)cc1C	.	0.0%[57.5 µM]	6.7%	-0.2%	2.8%	1.3%
COc1ccccc1C(=O)Nc1cc(Cl)ccc1O	>25.6	.	.	-2.6%[20.6 µM]	.	.
CC(C)C[C@H](NC(=O)[C@@H](NC(=O)N[C@@H](Cc1ccccc1)C(=O)O)[C@H]1CCN=C(N)N1)C(=O)N[C@H](C=O)Cc1ccccc1	.	.	1.3%	7.0%[9.22 µM]	.	-3.3%
COC(=O)c1cc(-c2ccc3ccccc3c2)[nH]c(=O)c1C#N	.	3.1%[9.22 µM]	-10.3%[9.17 µM]	4.6%[9.22 µM]	.	-3.4%[11 µM]
O=C(CSc1nc2nc(-c3cccs3)cc(C(F)(F)F)c2c(=O)[nH]1)NCc1ccco1	>11.4	-0.1%[57.5 µM]	-3.3%	0.2%	2µM*	-6.5%
O=C(CSc1nnc(COc2cccc3cccnc23)o1)c1ccc(F)cc1	10.3*	2.4%	1.3%	0.0%	11.4%	-6.6%

From PubChem
